# Results filed as inconclusive are left out. Entries that show only a call come without a potency. A number with no mark means an inactive call. Active and inactive are the calls of the source. Unless noted, calls come from the whole dose curve; as a rule, active = well fitted curve in the direction sought with a large enough effect in the repeat runs; inconclusive = weak or mixed curves; inactive = no such curve, though single readings can be large; an effect the other way counts as inactive or inconclusive.
# How the values were obtained:
# [1] = target: Retinoic acid receptor RXR-alpha (Homo sapiens) (UniProt P19793); assay: qHTS assay to identify small molecule agonists of the RXR signaling pathway (AID 1159527; calls by dose curve; note: nearly all actives have a fitted effect of over 35% in size; note: potency is the fitted concentration of half-maximal effect)
# How it was run: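 GeneBLAzer RXR-alpha-UAS-bla HEK 293T cells in 2% charcoal-stripped FBS medium were exposed to compounds for 16 hr at 37 C in agonist mode. Beta-lactamase reporter read as 460/530 nm FRET ratio after 2 hr substrate loading.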
# [2] = qHTS assay to identify small molecule agonists of the RXR signaling pathway - cell viability counter screen (AID 1159529); note: series mostly up to about 77 µM; nearly all actives have a fitted effect of over 50% in size
# How it was run: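 RXR-alpha-UAS-bla HEK 293T cells in medium with 2% charcoal-stripped FBS were pre-incubated 5 hr, then compound-treated 16 hr at 37 C. Viability was read by CellTiter-Glo luminescence in the same wells as the beta-lactamase assay, with tetraoctyl ammonium bromide as positive control.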
# [3] = qHTS assay to identify small molecule antagonists of the retinoid acid receptor (RAR) signaling pathway - cell viability counter screen (AID 1159551); note: nearly all actives have a fitted effect of over 35% in size
# How it was run: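 Retinol-stimulated (1 uM final) C3RL4 cells, compound 6 h, 37 C; readout CellTiter-Glo luminescence (ATP) after 30 min RT incubation.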
# [4] = qHTS assay to identify small molecule antagonists of the retinoic acid receptor (RAR) signaling pathway (AID 1159552; note: nearly all actives have a fitted effect of over 50% in size)
# How it was run: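 Retinol signaling pathway inhibitors screened in C3RL4 RARE-luciferase reporter cells seeded overnight at 37 C, then compounds added with 1 uM (final) retinol as pathway substrate. After 6 hr at 37 C, luciferase luminescence read after 30 min at room temperature.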
# [5] = qHTS assay to identify small molecule agonists of the retinoic acid receptor (RAR) signaling pathway (AID 1159553)
# How it was run: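 Reporter readout comes from luciferase under RARE control in C3RL4 cells; compound exposure lasts 6 hr at 37 C in 5% CO2, and luminescence is recorded following a 30 min room-temperature incubation with reagent.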
# [6] = qHTS assay to identify small molecule antagonists of the estrogen related receptor (ERR) signaling pathway from Tox21 library - cell viability counter screen (AID 1224834); note: nearly all actives have a fitted effect of over 30% in size
# How it was run: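 After 17.5 h of compound exposure at 37 C, ERR cells are incubated with CellTiter-Fluor for 30 min and fluorescence intensity serves as the viability measure.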
# [7] = target: Luciferin 4-monooxygenase (Photinus pyralis) (UniProt P08659); assay: qHTS assay to identify small molecule inhibitors of firefly luciferase (AID 1224835); note: nearly all actives have a fitted effect of over 25% in size; note: potency is the fitted concentration of half-maximal effect
# How it was run: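 Inhibition of purified Photinus luciferase is measured by luminescence. Substrate levels (D-luciferin, ATP) sit at their KM values. Each compound is tested in a concentration series.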
# [8] = qHTS assay to identify small molecule agonists of the constitutive androstane receptor (CAR) signaling pathway - cell viability counter screen (AID 1224836); note: series mostly up to about 92 µM; nearly all actives have a fitted effect of over 45% in size
# How it was run: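 HepG2 cells stably carrying hCAR and a CYP2B6-2.2kb reporter; 15-concentration compounds plus PK11195 (final 0.75 uM), 23 hr at 37 C/5% CO2. Viability read by CellTiter-Fluor fluorescence.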
# [9] = qHTS assay to identify small molecule antagonists of the constitutive androstane receptor (CAR) signaling pathway - cell viability counter screen (AID 1224837); note: series mostly up to about 92 µM; nearly all actives have a fitted effect of over 45% in size
# How it was run: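 Counter screen run in HepG2-CYP2B6-hCAR cells: 4 hr settle, compound titration (15 concentrations) with 50 nM CITCO, 23 hr at 37 C/5% CO2, CellTiter-Fluor fluorescence.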
# [10] = target: Nuclear receptor subfamily 1 group I member 3 (Homo sapiens) (UniProt Q14994); assay: qHTS assay to identify small molecule antagonists of the constitutive androstane receptor (CAR) signaling pathway (AID 1224838);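 note: HepG2 cells stably expressing hCAR with CYP2B6 luciferase reporter stimulated by CITCO; nearly all actives have a fitted effect of over 40% in size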
# How it was run: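 Cell line: HepG2 double-stable for hCAR and CYP2B6-2.2kb reporter. Agonist: CITCO, 50 nM final. Compounds: 15 concentrations, 24 h, 37 C. Detection: ONE-Glo luminescence.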
# [11] = target: Nuclear receptor subfamily 1 group I member 3 (Homo sapiens) (UniProt Q14994); assay: qHTS assay to identify small molecule agonists of the constitutive androstane receptor (CAR) signaling pathway (AID 1224839);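 note: HepG2 cells stably carrying human CAR and a CYP2B6 luciferase reporter; series mostly up to about 92 µM; nearly all actives have a fitted effect of over 15% in size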
# How it was run: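 HepG2 cells stably co-transfected with hCAR and a CYP2B6-2.2kb luciferase reporter; compounds at 15 concentrations with 0.75 uM PK11195 present. After 24 hr at 37 C, luciferase read by ONE-Glo luminescence.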
# [12] = qHTS assay to identify small molecule antagonists of the estrogen related receptor signaling pathway with the pleiotropic PPARgamma coactivator (PGC) from Tox21 10K library - cell viability counter screen (AID 1224840; active = well fitted cell-killing curve with a large enough effect in the repeat runs, not every such curve was filed as active; note: nearly all actives have a fitted effect of over 40% in size)
# How it was run: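 Following seeding of 2,000 PGC/ERR cells/well and 6 hours' incubation, test compounds were delivered in DMSO. The plates then sat 17.5 hours at 37 C before a fluorogenic live-cell protease reagent (CellTiter-Fluor) was read after 30 min.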
# [13] = qHTS assay to identify small molecule agonists of the estrogen related receptor signaling pathway with the pleiotropic PPARgamma coactivator (PGC) from Tox21 10K library (AID 1224842); note: nearly all actives have a fitted effect of over 15% in size
# How it was run: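 Luminescence from One-Glo (30 min, room temperature) measured after PGC/ERR cells had 18 h at 37 C with pinned compound (23 nL in DMSO). Cells had been seeded at 2,000 per well and pre-incubated 6 h.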
# [14] = target: Thyrotropin receptor (Homo sapiens) (UniProt P16473); assay: qHTS assay to identify small molecule agonists of the thyroid stimulating hormone receptor (TSHR) signaling pathway (AID 1224843; calls by dose curve; note: nearly all actives have a fitted effect of over 45% in size)
# How it was run: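 Screening of the Tox21 10K collection used HEK293 cells engineered with TSHR at 800 cells per well. After a 30-min room-temperature compound exposure, HTRF cAMP reagents were added and fluorescence recorded 1 h later.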
# [15] = qHTS assay to identify small molecule agonists of the hypoxia (HIF-1) signaling pathway - cell viability counter screen (AID 1224844; calls by dose curve; note: nearly all actives have a fitted effect of over 50% in size)
# How it was run: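 Cells (HRE-bla ME-180, 2,000 per well) sat 5 hrs at 37C, got compound for 17 hrs, were read for CCF4-AM FRET, and were finally lysed with CellTiter-Glo for a 30 min room-temperature luminescence read.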
# [16] = qHTS assay to identify small molecule agonists of H2AX (AID 1224845; active = well fitted activation curve with a large enough effect in the signal ratio in the repeat runs, not every such curve was filed as active; the % refers to the signal ratio)
# How it was run: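 Phospho-H2AX Ser139 measured by HTRF (ex 320 nm; em 665 and 620 nm) after 24 hr antibody incubation. Compounds, 15 concentrations, 0.76% DMSO, were applied to CHO-K1 cells for 3hr at 37C before lysis.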
# [17] = qHTS assay to identify small molecule agonists of H2AX - cell viability counter screen (AID 1224847; calls by dose curve;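 note: wild-type CHO-K1 cells; top concentration of the series differs between compounds; nearly all actives have a fitted effect of over 30% in size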)
# How it was run: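 CHO-K1 cells plated overnight at 37C, then exposed 3 h at 37C to compounds at 15 concentrations (0.76% DMSO final). Viability by CellTiter-Glo luminescence after 30 min at room temperature.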
# [18] = qHTS assay to identify small molecule antagonists of the estrogen related receptor (ERR) signaling pathway from Tox21 library (AID 1224848); note: nearly all actives have a fitted effect of over 50% in size
# How it was run: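 Antagonist-mode screen of the Tox21 10K library in an NTP-provided ERR reporter cell line; 18 h compound exposure at 37 C, luminescence measured with ONE-Glo.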
# [19] = qHTS assay to identify small molecule agonists of the hypoxia (HIF-1) signaling pathway (AID 1224846; active = well fitted activation curve with a large enough effect in the signal ratio in the repeat runs, not every such curve was filed as active; the % refers to the signal ratio)
# How it was run: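 A low-serum medium (0.5% dialyzed FBS) holding 2,000 HRE-bla ME-180 cells per well is preincubated for 5 hrs, dosed with compounds by pintool, and kept a further 17 hrs at 37C, 5% CO2 before CCF4-AM FRET detection of beta-lactamase.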
# [20] = qHTS assay to identify small molecule antagonists of the estrogen related receptor signaling pathway with the pleiotropic PPARgamma coactivator (PGC) from Tox21 10K library (AID 1224841; call rule not given here)
# How it was run: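 qHTS antagonist format: PGC/ERR cells, 2k/well, compound in DMSO by pin transfer after 6 h attachment, 18 h treatment at 37 C, One-Glo luminescence read at 30 min.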
# Nuclear receptor subfamily 1 group I member 3 (Homo sapiens), sequence (Q14994 whole entry, looked up): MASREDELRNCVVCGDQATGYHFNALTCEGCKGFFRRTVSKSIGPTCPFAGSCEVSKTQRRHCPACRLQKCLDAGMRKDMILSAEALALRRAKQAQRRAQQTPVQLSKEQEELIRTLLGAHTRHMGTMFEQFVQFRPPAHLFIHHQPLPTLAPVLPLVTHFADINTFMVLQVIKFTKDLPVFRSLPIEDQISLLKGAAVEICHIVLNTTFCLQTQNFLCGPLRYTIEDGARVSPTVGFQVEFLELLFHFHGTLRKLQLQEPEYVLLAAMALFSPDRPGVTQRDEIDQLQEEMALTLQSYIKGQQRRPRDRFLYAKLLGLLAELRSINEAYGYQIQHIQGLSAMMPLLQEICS
# Luciferin 4-monooxygenase (Photinus pyralis), sequence (P08659 whole entry, looked up): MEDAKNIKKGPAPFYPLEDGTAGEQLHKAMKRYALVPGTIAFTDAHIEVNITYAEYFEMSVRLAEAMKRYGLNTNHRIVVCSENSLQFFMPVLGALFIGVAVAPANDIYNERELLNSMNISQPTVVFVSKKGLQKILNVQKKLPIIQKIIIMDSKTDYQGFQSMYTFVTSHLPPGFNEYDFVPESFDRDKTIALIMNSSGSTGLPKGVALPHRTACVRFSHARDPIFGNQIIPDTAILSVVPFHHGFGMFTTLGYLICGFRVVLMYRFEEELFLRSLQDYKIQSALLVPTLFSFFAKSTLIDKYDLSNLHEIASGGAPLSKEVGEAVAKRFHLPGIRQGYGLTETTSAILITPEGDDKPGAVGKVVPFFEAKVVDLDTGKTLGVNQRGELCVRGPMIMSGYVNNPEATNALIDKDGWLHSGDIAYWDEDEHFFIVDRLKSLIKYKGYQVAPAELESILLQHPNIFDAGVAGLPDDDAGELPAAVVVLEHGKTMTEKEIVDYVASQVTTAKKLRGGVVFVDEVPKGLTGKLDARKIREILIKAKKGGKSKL
# Thyrotropin receptor (Homo sapiens), sequence (P16473 whole entry, looked up): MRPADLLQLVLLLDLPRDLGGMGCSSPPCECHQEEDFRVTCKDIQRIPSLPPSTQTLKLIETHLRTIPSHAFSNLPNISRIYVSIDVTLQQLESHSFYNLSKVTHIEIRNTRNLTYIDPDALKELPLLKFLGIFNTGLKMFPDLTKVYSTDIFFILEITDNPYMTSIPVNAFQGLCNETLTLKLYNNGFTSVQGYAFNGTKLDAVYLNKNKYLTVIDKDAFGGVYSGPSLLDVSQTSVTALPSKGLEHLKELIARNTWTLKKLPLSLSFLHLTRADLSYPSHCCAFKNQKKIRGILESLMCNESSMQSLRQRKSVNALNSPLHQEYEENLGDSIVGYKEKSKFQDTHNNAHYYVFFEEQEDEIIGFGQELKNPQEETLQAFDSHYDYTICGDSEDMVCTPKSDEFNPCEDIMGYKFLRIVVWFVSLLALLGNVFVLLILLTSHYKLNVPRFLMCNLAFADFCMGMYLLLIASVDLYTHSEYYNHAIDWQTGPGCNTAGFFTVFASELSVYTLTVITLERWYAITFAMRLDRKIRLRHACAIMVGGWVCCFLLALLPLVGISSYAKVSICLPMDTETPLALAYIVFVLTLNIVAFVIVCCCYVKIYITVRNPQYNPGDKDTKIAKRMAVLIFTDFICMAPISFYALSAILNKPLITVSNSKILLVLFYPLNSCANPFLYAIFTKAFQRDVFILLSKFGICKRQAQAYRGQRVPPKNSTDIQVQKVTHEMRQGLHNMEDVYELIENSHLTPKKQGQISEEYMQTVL
# Retinoic acid receptor RXR-alpha (Homo sapiens), sequence (P19793 whole entry, looked up): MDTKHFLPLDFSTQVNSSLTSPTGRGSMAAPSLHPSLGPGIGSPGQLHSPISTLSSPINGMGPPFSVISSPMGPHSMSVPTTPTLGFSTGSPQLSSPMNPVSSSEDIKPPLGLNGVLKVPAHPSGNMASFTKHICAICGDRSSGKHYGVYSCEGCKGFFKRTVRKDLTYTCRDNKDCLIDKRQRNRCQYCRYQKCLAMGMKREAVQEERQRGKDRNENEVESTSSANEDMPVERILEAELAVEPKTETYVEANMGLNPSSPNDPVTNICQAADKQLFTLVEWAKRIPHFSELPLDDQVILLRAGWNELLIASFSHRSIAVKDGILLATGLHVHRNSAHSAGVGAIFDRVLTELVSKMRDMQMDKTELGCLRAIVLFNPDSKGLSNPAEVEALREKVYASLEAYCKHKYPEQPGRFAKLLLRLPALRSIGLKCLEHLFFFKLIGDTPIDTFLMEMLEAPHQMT
SMILES,Potency [1],outcome [2],outcome [3],outcome [4],Potency [5],outcome [6],Potency [7],outcome [8],outcome [9],Potency [10],Potency [11],outcome [12],outcome [13],outcome [14],outcome [15],outcome [16],outcome [17],Potency [18],outcome [19],outcome [20]
Nc1nc(-c2ccccc2)c(Br)c(=O)[nH]1,inactive,inactive,inactive,inactive,inactive,inactive,inactive,inactive,inactive,inactive,inactive,inactive,inactive,inactive,inactive,inactive,inactive,inactive,–,–
O=C(O)CNC(=O)CNC(=O)CNC(=O)CSC(=O)c1ccccc1,inactive,inactive,inactive,inactive,inactive,inactive,inactive,inactive,inactive,inactive,inactive,inactive,–,inactive,inactive,inactive,–,–,inactive,–
C[Si]1(C)O[Si](C)(C)O[Si](C)(C)O[Si](C)(C)O[Si](C)(C)O1,inactive,inactive,inactive,inactive,inactive,inactive,inactive,inactive,inactive,inactive,inactive,inactive,–,inactive,inactive,inactive,inactive,–,inactive,–
CC(C)C[C@@H]1[C@H](c2ccccc2)OC(=O)N1CCCN1CCCCCC1,inactive,inactive,inactive,inactive,inactive,inactive,inactive,inactive,inactive,inactive,inactive,inactive,inactive,–,inactive,inactive,inactive,inactive,–,inactive
CCN(CC)CCN,inactive,inactive,inactive,inactive,inactive,inactive,inactive,inactive,inactive,inactive,inactive,inactive,–,inactive,inactive,inactive,–,–,inactive,–
COc1cc(OC)nc(O[C@H](C(=O)O)C(OC)(c2ccccc2)c2ccccc2)n1,inactive,inactive,inactive,inactive,inactive,inactive,inactive,inactive,inactive,inactive,inactive,inactive,–,inactive,inactive,inactive,–,–,inactive,–
c1ccc2c(CC3=NCCN3)cccc2c1,inactive,inactive,inactive,inactive,inactive,inactive,inactive,inactive,inactive,inactive,inactive,inactive,inactive,–,inactive,inactive,–,inactive,–,inactive
CCCCSCCCC,21.9 µM (active),inactive,inactive,inactive,inactive,inactive,inactive,inactive,inactive,inactive,inactive,inactive,–,inactive,inactive,inactive,inactive,–,inactive,–
CCC(C)C(=O)OCCc1ccccc1 (centres undefined),43.6 µM (active),inactive,inactive,inactive,inactive,inactive,50.2 µM (active),inactive,inactive,inactive,inactive,inactive,–,inactive,inactive,inactive,inactive,–,inactive,–
C/C=C(\C)C(C)=O,inactive,inactive,inactive,inactive,inactive,inactive,inactive,inactive,inactive,inactive,inactive,inactive,–,inactive,inactive,inactive,inactive,–,–,–
CC(C)[C@H]1CC[C@H](C)C[C@@H]1O,inactive,inactive,inactive,inactive,inactive,inactive,inactive,inactive,inactive,inactive,inactive,inactive,–,inactive,inactive,inactive,inactive,–,inactive,–
Cc1ccccc1C(N)=O,inactive,inactive,inactive,inactive,inactive,inactive,inactive,inactive,inactive,inactive,inactive,inactive,–,inactive,inactive,inactive,inactive,–,inactive,–
C[C@@H](O)C(=O)O,inactive,inactive,inactive,inactive,inactive,inactive,inactive,inactive,inactive,inactive,inactive,inactive,–,inactive,inactive,inactive,inactive,–,inactive,–
CN(C)CCOC(=O)C(c1ccccc1)C1(O)CCCC1 (centres undefined),inactive,inactive,inactive,inactive,inactive,inactive,inactive,inactive,inactive,inactive,inactive,inactive,–,inactive,inactive,inactive,inactive,–,–,–
O=C(Cl)c1ccccc1[N+](=O)[O-],inactive,inactive,inactive,inactive,inactive,inactive,inactive,inactive,inactive,inactive,inactive,inactive,–,inactive,inactive,inactive,inactive,–,inactive,–
OC1OCCOC1O (centres undefined),inactive,inactive,inactive,inactive,inactive,inactive,inactive,inactive,inactive,inactive,inactive,inactive,–,inactive,inactive,inactive,inactive,–,inactive,–

# Reference: PubChem BioAssay (Tox21)
